Measurements taken from the supplement of paper PMC6522484.
± gives the standard deviation of the averaged measurements.

Assays:
DLD1 [1] = test: cell viability (CellTiter-Glo) relative to plate median (fraction of plate median); higher = more viable cells; settings: 5 µM; treatment time 24 h; reporter: 7TFP
Summary of the method: (§1)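 Cells were seeded in 384-well plates; these were colorectal cancer lines stably transduced with lentiviral 7TFP or TCF4/Wnt firefly luciferase reporters. After 24 h, library compounds went in at a final 5 µM, and exposure lasted 24 h. Parallel plates were then read for firefly luciferase or CellTiterGlo luminescence, each well normalised to its plate median, with two independent replicates averaged.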

HCT116 [2] = test: as above; settings: 5 µM; treatment time 24 h; reporter: TCF4/Wnt
Summary of the method: as §1

SW480 [3] = test: as above; settings: 5 µM; treatment time 24 h; reporter: 7TFP
Summary of the method: as §1

DLD1 [4] = test: TCF/Wnt firefly luciferase reporter signal relative to plate median (fraction of plate median); higher = higher Wnt reporter signal; settings: 5 µM; treatment time 24 h; reporter: 7TFP
Summary of the method: as §1

SW480 [5] = test: as above; settings: 5 µM; treatment time 24 h; reporter: 7TFP
Summary of the method: as §1

DLD1 [6] = test: cell viability (CellTiter-Glo) relative to plate median (fraction of plate median); higher = more viable cells; settings: 10 µM, treatment time 24 h
Summary of the method: (§2)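 Values are the mean of two independent replicates of luminescence normalised to the plate median with webcellHTS2, using the additive method without log transformation. They come from colorectal cancer cell lines stably transduced with lentiviral TCF/Wnt firefly luciferase reporters (7TFP or TCF4/Wnt), seeded in 384-well plates. After 24 h the cells got kinase inhibitor library compounds at a final 10 µM for 24 h, and parallel plates were read for firefly luciferase or CellTiterGlo on a Tecan F500.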

HCT116 [7] = test: as above; settings: 10 µM; treatment time 24 h; reporter: TCF4/Wnt
Summary of the method: as §2

SW480 [8] = test: as above; settings: 10 µM; treatment time 24 h; reporter: 7TFP
Summary of the method: as §2

DLD1 [9] = test: TCF/Wnt firefly luciferase reporter signal relative to plate median (fraction of plate median); higher = higher Wnt reporter signal; settings: 10 µM, treatment time 24 h
Summary of the method: as §2

HCT116 [10] = test: as above; settings: 10 µM; treatment time 24 h; reporter: TCF4/Wnt
Summary of the method: as §2

SW480 [11] = test: as above; settings: 10 µM; treatment time 24 h; reporter: 7TFP
Summary of the method: as §2

`C=C(C)[C@@H]1CC[C@]2(C(=O)O[C@@H]3O[C@H](CO[C@@H]4O[C@H](CO)[C@@H](O[C@@H]5O[C@@H](C)[C@H](O)[C@@H](O)[C@H]5O)[C@H](O)[C@H]4O)[C@@H](O)[C@H](O)[C@H]3O)CC[C@]3(C)[C@H](C[C@@H](O)[C@@H]4[C@@]5(C)[C@@H](CC(=O)O)OC(C)(C)[C@@H]5CC[C@]43C)[C@@H]12` [Isochiisanoside (6)] showed a cell viability (DLD1 [1]) of 0.92 ± 0.055, a cell viability (HCT116 [2]) of 0.934 ± 0.0028 and a cell viability (SW480 [3]) of 0.915 ± 0.066. The “TCF/Wnt firefly luciferase reporter signal” value (DLD1 [4]) was 0.953 ± 0.15 and the “TCF/Wnt firefly luciferase reporter signal” value (SW480 [5]) was 0.945 ± 0.0071.

`Cc1ccc([N+](=O)[O-])cc1S(=O)(=O)N(C)/N=C/c1cnc2ccc(Br)cn12` showed a cell viability (DLD1 [6]; reporter: 7TFP) of 0.887 ± 0.097, a cell viability (DLD1 [6]; reporter: TCF4/Wnt) of 1.07 ± 0.078 and a cell viability (HCT116 [7]) of 0.763 ± 0.23. The cell viability (SW480 [8]) was 1.13 ± 0.11, the “TCF/Wnt firefly luciferase reporter signal” value (DLD1 [9]; reporter: 7TFP) was 0.358 ± 0.074 and the “TCF/Wnt firefly luciferase reporter signal” value (DLD1 [9]; reporter: TCF4/Wnt) was 0.239 ± 0.0014. For the same compound, the “TCF/Wnt firefly luciferase reporter signal” value (HCT116 [10]) was 0.155 ± 0.059 and the “TCF/Wnt firefly luciferase reporter signal” value (SW480 [11]) was 0.53 ± 0.24.

For `CC12CCC3C(CC3(C)C)C(C)(CCC1=O)O2` (centres undefined), the cell viability (DLD1 [1]) was 0.908 ± 0.033, the cell viability (HCT116 [2]) was 0.972 ± 0.069 and the cell viability (SW480 [3]) was 0.892 ± 0.016. For the same compound, the “TCF/Wnt firefly luciferase reporter signal” value (DLD1 [4]) was 0.883 ± 0.23 and the “TCF/Wnt firefly luciferase reporter signal” value (SW480 [5]) was 0.889 ± 0.13.

Work on `OCCOCCN1CCN(C2=Nc3ccccc3Sc3ccccc32)CC1` yielded a cell viability (DLD1 [1]) of 1.05 ± 0.094, a cell viability (HCT116 [2]) of 1 ± 0.15 and a cell viability (SW480 [3]) of 0.991 ± 0.013. The “TCF/Wnt firefly luciferase reporter signal” value (DLD1 [4]) was 1.03 ± 0.028 and the “TCF/Wnt firefly luciferase reporter signal” value (SW480 [5]) was 1.08 ± 0.014.

`Cc1cc(Nc2nc(N[C@@H](C)c3ccc(F)cc3)c(C#N)cc2F)n[nH]1` was tested, and the cell viability (DLD1 [6]; reporter: 7TFP) was 0.875 ± 0.17, the cell viability (DLD1 [6]; reporter: TCF4/Wnt) was 0.843 ± 0.062 and the cell viability (HCT116 [7]) was 0.831 ± 0.015. For the same compound, the cell viability (SW480 [8]) was 1.02 ± 0.035, the “TCF/Wnt firefly luciferase reporter signal” value (DLD1 [9]; reporter: 7TFP) was 1.14 ± 0.23 and the “TCF/Wnt firefly luciferase reporter signal” value (DLD1 [9]; reporter: TCF4/Wnt) was 1.15 ± 0.25. For the same compound, the “TCF/Wnt firefly luciferase reporter signal” value (HCT116 [10]) was 1.22 ± 1.1 and the “TCF/Wnt firefly luciferase reporter signal” value (SW480 [11]) was 0.804 ± 0.38.

For `CN(C/C=C/C#CC(C)(C)C)Cc1cccc2ccccc12`, the cell viability (DLD1 [1]) was 1.04 ± 0.18, the cell viability (HCT116 [2]) was 1.04 ± 0.014 and the cell viability (SW480 [3]) was 1.03 ± 0.035. For the same compound, the “TCF/Wnt firefly luciferase reporter signal” value (DLD1 [4]) was 1.21 ± 0.042 and the “TCF/Wnt firefly luciferase reporter signal” value (SW480 [5]) was 1.07 ± 0.2.

In the case of `O=C(NC[C@H](O)CO)c1ccncc1Nc1ccc(I)cc1F`, the cell viability (DLD1 [6]; reporter: 7TFP) is reported as 1.15 ± 0.078, the cell viability (DLD1 [6]; reporter: TCF4/Wnt) is reported as 1.14 ± 0.071 and the cell viability (HCT116 [7]) is reported as 0.817 ± 0.036. The cell viability (SW480 [8]) was 1.14 ± 0.028, the “TCF/Wnt firefly luciferase reporter signal” value (DLD1 [9]; reporter: 7TFP) was 1.71 ± 0.46 and the “TCF/Wnt firefly luciferase reporter signal” value (DLD1 [9]; reporter: TCF4/Wnt) was 1.73 ± 0.54. The “TCF/Wnt firefly luciferase reporter signal” value (HCT116 [10]) was 1.18 ± 0.32 and the “TCF/Wnt firefly luciferase reporter signal” value (SW480 [11]) was 2.17 ± 0.11.

`COc1cccc2c1C(=O)c1c(O)c3c(c(O)c1C2=O)C[C@@](O)(C(=O)CO)C[C@@H]3O[C@H]1C[C@H](N)[C@H](O)[C@H](C)O1` gave a cell viability (DLD1 [1]) of 1.04 ± 0.059, a cell viability (HCT116 [2]) of 0.67 ± 0.22 and a cell viability (SW480 [3]) of 1.08 ± 0.035. For the same compound, the “TCF/Wnt firefly luciferase reporter signal” value (DLD1 [4]) was 1.09 ± 0.099 and the “TCF/Wnt firefly luciferase reporter signal” value (SW480 [5]) was 0.682 ± 0.11.
